EWS-Fli block: inhibitors of EWS/Fli oncoprotein transcriptional activity; A673 NR0B1-luciferase reporter, viability-normalised; inhibition, % at 12.6 µM; 350,000 compounds, 0.67% hits; AID 651661;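 active = mean inhibition of at least 50% after viability correction, with every replicate also passing that limit; inconclusive = mean reaches 50% but only one of two replicates passes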;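 note: firefly luciferase signal divided by Alamar Blue viability fluorescence both relative to DMSO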
MITF TRPM1 inh: MITF TRPM1 promoter inhibition in SK-MEL-5 cells; inhibition, % at 12.5 µM; SK-MEL-5 TRPM1 promoter luciferase, 24 h; 330,000 compounds, 0.83% hits;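 active = mean inhibition across replicates of 60% or more, whatever share of single replicates reaches that level; inconclusive = some that reach 60%, reason not given; inactive = mean inhibition across replicates below 60%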
esBAF inh: blocks esBAF chromatin remodeling in mouse ES cells. Bmi1-luciferase knock-in reporter, 24 h; 100% = twice the neutral-well signal. reporter increase, % at 12.5 µM. 350,000 compounds, 2% hits. AID 602393; in the data active = activation above about 40%; inconclusive = no clear call, values can overlap the other calls;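 note: a rise in the Bmi1 reporter signal indicates esBAF inhibition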
MITF TRPM1 HTS: activators of MITF-driven TRPM1 promoter activity in SK-MEL-5 cells | SK-MEL-5 TRPM1-promoter luciferase, 24 h; % of positive control, neutral wells = 0 | activation, % at 12.5 µM | 300,000 compounds, 0.75% hits;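 active = mean activation of at least 80% with every replicate also reaching 80%; inconclusive = mean reaches 80% but some replicate falls short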
Wnt act: Wnt/beta-catenin pathway activation; Wnt/beta-catenin reporter cell assay, activator, plate reader; activation, % at 9.35 µM; 300,000 compounds, 1.2% hits; AID 743398; in the data active = activation above about 30%, passing the limit was not always enough; inconclusive = no clear call, values can overlap the other calls
PAX8 reporter: inhibitors of PAX8 transcriptional activity in RMG-I cells. RMG-I TPO-luciferase reporter, SteadyGlo, 24 h. inhibition, % at 12.6 µM. 360,000 compounds, 1.2% hits;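 active = mean replicate inhibition at least 60% with every replicate also reaching 60%; inconclusive = only one of the two criteria is met; inactive = mean below 60% and not all replicates reaching 60%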;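 note: luciferase light reporting Pax8 driven TPO promoter activity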
Large screens that a line does not name were inactive. Compounds with a hit are over-represented: about 4% of the library has one in this group of screens.

Cc1nnc(-c2ccccc2)nc1N(C)C	none (no result: esBAF inh)
COC(=O)c1ccc(OCCOc2ccccc2C)cc1	none
Cc1ccc(NC(=O)c2cnn(-c3ccccc3)c2C)cc1C	EWS-Fli block 56 (no result: MITF TRPM1 HTS)
O=C(NCCc1cccs1)C1CC(c2ccc([N+](=O)[O-])cc2)=NO1 (stereo not drawn)	esBAF inh 59, MITF TRPM1 HTS 91, Wnt act 34
O=C(c1ccc(F)cc1)N1CC[C@@H]2[C@@H](CO)Nc3ccc(-c4ccccc4F)cc3[C@@H]21	none (no result: MITF TRPM1 inh, MITF TRPM1 HTS, Wnt act)
O=C(Cc1nc2ccccc2[nH]c1=O)c1ccccc1	Wnt act 32.9 (no result: esBAF inh)
O=C(C[C@@H]1CC[C@H](NC(=O)Nc2cc(F)ccc2F)[C@H](CO)O1)NCCCN1CCOCC1	none (no result: MITF TRPM1 inh, MITF TRPM1 HTS, Wnt act)
Cc1cccc(C(=O)Nc2cccc(C(=O)N/N=C/c3ccc4c(c3)OCO4)c2)c1	esBAF inh 60
C=CCN(C(=O)C1CC(=O)N(C2CCCC2)C1)c1nc(-c2ccc(S(C)(=O)=O)cc2)cs1 (stereo not drawn)	esBAF inh 53.9
C[C@@H]1CN([C@H](C)CO)C(=O)Cc2cc(NC(=O)CCN3CCOCC3)ccc2O[C@@H]1CN(C)Cc1ccncc1	none (no result: EWS-Fli block, MITF TRPM1 inh, MITF TRPM1 HTS, Wnt act)
O=S(=O)(/N=C(/NC(=S)Nc1ccccc1)c1ccccc1)c1ccc(Cl)cc1	esBAF inh 68, MITF TRPM1 HTS 112
Cc1cccnc1NC(=O)c1cc2ccccc2oc1=O	esBAF inh inconclusive, Wnt act 47
C[C@@H]1CN([C@@H](C)CO)C(=O)c2cc(NC(=O)Nc3cccc4ccccc34)ccc2O[C@@H]1CN(C)CC1CCCCC1	EWS-Fli block 77 (no result: MITF TRPM1 inh, MITF TRPM1 HTS, Wnt act, PAX8 reporter)
O=C(Nc1ccccc1Br)c1cc(=O)c2ccccc2o1	esBAF inh 49, MITF TRPM1 HTS 152
C[C@H](CO)N1C[C@H](C)[C@H](CN(C)C(=O)c2ccccc2)Oc2ncc(C3=CCCCC3)cc2C1=O	none (no result: MITF TRPM1 inh, MITF TRPM1 HTS, Wnt act, PAX8 reporter)
Cc1ccc(S(=O)(=O)N(C)C[C@@H]2OCCCC[C@H](C)Oc3ccc(NC(=O)C4CCCCC4)cc3C(=O)N([C@H](C)CO)C[C@H]2C)cc1	none (no result: MITF TRPM1 inh, MITF TRPM1 HTS, Wnt act)
C[C@H]1CCCCO[C@@H](CN(C)S(=O)(=O)c2cccs2)[C@@H](C)CN([C@@H](C)CO)C(=O)c2cc(NC(=O)NC3CCCCC3)ccc2O1	PAX8 reporter 97 (no result: MITF TRPM1 inh, MITF TRPM1 HTS, Wnt act)
Cc1ccc(S(=O)(=O)N(C)C[C@H]2OCCCC[C@H](C)Oc3ccc(NS(=O)(=O)c4ccc(Cl)cc4)cc3C(=O)N([C@@H](C)CO)C[C@@H]2C)cc1	PAX8 reporter 89 (no result: MITF TRPM1 inh, MITF TRPM1 HTS, Wnt act)
CN(CCCN1CCOCC1)C(=O)c1cc(COc2ccc(F)cc2F)on1	none (no result: EWS-Fli block)
CCCNC(=O)N1C[C@H](C)[C@H](OC)CN(C)C(=O)c2ccc(NC(=O)C3CCC3)cc2OC[C@H]1C	none (no result: MITF TRPM1 inh, MITF TRPM1 HTS, Wnt act)
C[C@@H]1CN([C@@H](C)CO)C(=O)c2cccc(NC(=O)Nc3ccc(F)cc3)c2O[C@H]1CN(C)S(C)(=O)=O	none (no result: MITF TRPM1 inh, MITF TRPM1 HTS, Wnt act)
CO[C@@H]1CN(C)C(=O)c2ccc(NC(=O)C3CCOCC3)cc2OC[C@@H](C)N(C(=O)c2ccccc2)C[C@@H]1C	none (no result: MITF TRPM1 inh, MITF TRPM1 HTS, Wnt act)
CC1(C)CC(=O)c2c(O)cc(OCc3ccc(Br)cc3)cc2O1	esBAF inh 67, MITF TRPM1 HTS 87 (no result: PAX8 reporter)
CC(C)(C)c1ccc(C(=O)NCCC(=O)N2CCCC2)cc1	esBAF inh 47
CCCCOc1ccc2c(c1)C(=O)c1cc(O)ccc1-2	MITF TRPM1 HTS 86 (no result: esBAF inh)
C[C@H](CO)N1C[C@H](C)[C@@H](CN(C)Cc2ccccc2)OCCCC[C@H](C)Oc2ccc(NC(=O)Nc3ccc(F)cc3)cc2C1=O	none (no result: MITF TRPM1 inh, MITF TRPM1 HTS, Wnt act)
C[C@H](CO)N1C[C@H](C)[C@H](CN(C)C(=O)NC2CCCCC2)Oc2ncc(C#Cc3cccc(F)c3)cc2C1=O	none (no result: MITF TRPM1 inh, MITF TRPM1 HTS, Wnt act)
CC(=NCCN1CCN(C(C)=C2C(=O)c3ccccc3C2=O)CC1)C1=C(O)CC(C)(C)CC1=O	PAX8 reporter 101 (no result: esBAF inh)
CCCC#Cc1ccc([C@@H]2[C@H]3CN(C(=O)Nc4ccccc4F)CC(=O)N3[C@H]2CO)cc1	none (no result: MITF TRPM1 inh, esBAF inh, MITF TRPM1 HTS, Wnt act, PAX8 reporter)
CO[C@@H]1CN(C)C(=O)c2ccc(NS(=O)(=O)c3cccc(C)c3)cc2OC[C@H](C)NC[C@@H]1C	none (no result: MITF TRPM1 inh, MITF TRPM1 HTS, Wnt act, PAX8 reporter)
CCCCCc1cc(=O)oc2c(C(CCN3CCCC(C)C3)c3ccc(N(C)C)cc3)c(OC)cc(OC)c12 (stereo not drawn)	none (no result: EWS-Fli block, Wnt act, PAX8 reporter)
O=C(NC[C@@H]1CC[C@@H]2[C@@H](CN2C(=O)CN2CCOCC2)O1)NC1CCCCC1	none (no result: MITF TRPM1 inh, esBAF inh, MITF TRPM1 HTS, Wnt act, PAX8 reporter)
CCCCCc1ccc2cc(C#N)ccc2n1	esBAF inh 48 (no result: MITF TRPM1 inh, MITF TRPM1 HTS)
COc1ccccc1S(=O)(=O)N[C@@H]1CC[C@@H](CC(=O)NCc2cc(F)cc(F)c2)O[C@@H]1CO	none (no result: MITF TRPM1 inh, esBAF inh, MITF TRPM1 HTS, Wnt act)
Cc1[nH]n(C(N)=S)c(=O)c1N=Nc1ccc(Br)cc1	Wnt act 40
Cc1[nH]n(C(N)=S)c(=O)c1N=Nc1cccc(C(F)(F)F)c1	none (no result: esBAF inh)
CCOC(=O)c1sc(Nc2ccccc2Cl)nc1C	esBAF inh 65, Wnt act 39
O=[N+]([O-])c1cccc(-c2ncc3ccccn23)c1	none (no result: esBAF inh)
COc1ccc(NC(=O)c2cnn(-c3ccccc3)c2C)cc1OC	none
CCNC(=O)C[C@H]1C=C[C@H](NS(=O)(=O)c2ccc(C)cc2)[C@@H](CO)O1	none (no result: MITF TRPM1 inh, MITF TRPM1 HTS, Wnt act)
COc1ccc2[nH]c(=O)c(CN(CCN3CCCC3)C(=O)Nc3ccccc3Cl)cc2c1	none (no result: EWS-Fli block, Wnt act, PAX8 reporter)
Cc1ccccc1-c1nc(-c2ccccn2)no1	EWS-Fli block 83, MITF TRPM1 inh 74, PAX8 reporter 73 (no result: esBAF inh)
Cc1cc(N)c2cc(NC(=O)/C=C/c3ccccc3Cl)ccc2n1	MITF TRPM1 inh 100 (no result: EWS-Fli block, Wnt act, PAX8 reporter)
C[C@@H]1CN([C@@H](C)CO)C(=O)c2cc(-c3cccc(C(=O)N(C)C)c3)cnc2O[C@H]1CN(C)S(=O)(=O)c1cccc(F)c1	none (no result: MITF TRPM1 inh, MITF TRPM1 HTS, Wnt act, PAX8 reporter)
O=C(CC(Nc1ccc(F)cc1)C(=O)O)c1ccccc1 (stereo not drawn)	esBAF inh 48.9 (no result: EWS-Fli block, MITF TRPM1 HTS, Wnt act, PAX8 reporter)
Cc1cccc(-n2ncc3c(NCc4ccccn4)ncnc32)c1	esBAF inh 53.4 (no result: EWS-Fli block, Wnt act, PAX8 reporter)
CCCNC(=O)Nc1ccc2c(c1)OC[C@H](C)N(Cc1ccncc1)C[C@@H](C)[C@@H](OC)CN(C)C2=O	none (no result: MITF TRPM1 inh, MITF TRPM1 HTS, Wnt act)
Nc1ccc(Nc2nc(-c3cc4ccccc4oc3=O)cs2)cc1	esBAF inh 81
O=c1[nH]c(SCc2nc3c(cnn3-c3ccccc3)c(=O)[nH]2)nc2ccccc12	esBAF inh 44 (no result: EWS-Fli block, PAX8 reporter)
CSc1ccccc1OCc1cc(C(=O)NC(C)CCn2cccn2)no1 (stereo not drawn)	none (no result: esBAF inh, PAX8 reporter)
COc1ccc2c3c([nH]c2c1)[C@H](CO)N(C(=O)c1cnccn1)CC31CCN(C(=O)c2cnccn2)CC1	none (no result: MITF TRPM1 inh, esBAF inh, MITF TRPM1 HTS, Wnt act, PAX8 reporter)
CS(=O)(=O)c1ccc2nc(NC(=O)c3ccccc3Br)sc2c1	esBAF inh 58 (no result: MITF TRPM1 HTS)
CCC(C)(C)c1ccc2c(c1)C(=O)c1ccccc1C2=O	Wnt act 39 (no result: EWS-Fli block)
COc1ccc(C(=O)c2c3ccccc3[n+]([O-])n2Cc2ccc(C(N)=O)cc2)cc1	none
